Drawing on PubChem BioAssay AID624300 (Southern Research Specialized Biocontainment Screening …, 2012), this text covers outcome for 71 molecules.

In all, about 2,400 compounds went through this assay and about 360 (15%) were called active.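 Rule for the calls: active = viability falls under 70% at one or more tested concentrations, taken as toxicity; inactive = viability stays over 70% at every dose.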 These entries were drawn from the full list. Entries with a potency or affinity are not part of this list.

This assay in a line: HeLa cell cytotoxicity, dose response, cytotoxicity control for MgcRacGAP inhibitor project (AID 624300). Conditions: CellTiter-Glo luminescence, 24 h; series mostly up to 100 µM. For orientation: ATP-based viability assays read luminescence as a measure of living cells.
Take `CN(CC(=O)NCc1ccccc1)Cc1cccc(F)c1`: the outcome was inactive.

On to `O=C(CSc1nnc(C2CC2)n1C1CC1)N1CCN(c2ccc(O)cc2)CC1`, for which the outcome was inactive.

Take `CC1(C)OC(=O)C(=NNc2ccc(O)cc2)C(=O)O1`: the molecule was called inactive.

Turning to `Cc1cc(-c2cc(C)c(N)cc2C)c(C)cc1N`, the molecule was called inactive.

For `CC(=O)C[C@H]1c2cc(F)ccc2S(=O)(=O)N1c1ccc(N(C)C)cc1`, the call was inactive.

As to `COc1cc(OC)c(OC)cc1CN1CCN(Cc2ccc(SC)cc2)CC1`, the molecule was called inactive.

With `CN1CC(=O)N(CC(=O)Nc2ccc(N(C)C)cc2)c2ccccc2C1=O`, the outcome was inactive.

Regarding `Cc1ccccc1-c1ccc(Nc2ccc(N3CCOCC3)cc2)nn1`, the outcome was inactive.

Consider `CC1CCCC(N2CCN(C(=O)c3ccc([N+](=O)[O-])cc3)CC2)C1` (stereo unspecified), for which the molecule was called inactive.

In the case of `COCCCNc1nc(=S)[nH]c2cc(OC)c(OC)cc12`, the molecule was classed as inactive.

Turning to `OCCCCNc1cccc2ccccc12`, the molecule was called inactive.

As for `COCCNCc1nc2sc(C)c(-c3ccccc3)c2c(=O)[nH]1`, the result was inactive.

Turning to `COc1ccc(N2CCN(CC(=O)Nc3cccc(S(=O)(=O)N4CCOCC4)c3)CC2)cc1`, the molecule was called inactive.

Regarding `CCOc1cc(/C=N/NC(=O)CSc2cccc3cccnc23)ccc1O`, the molecule was classed as inactive.

Consider `Cc1cc(-c2ccccc2)nc2c(Br)c(=O)[nH]n12`, for which the molecule was called inactive.

`COc1cc(/C=N/NS(=O)(=O)c2ccc(C)c([N+](=O)[O-])c2)ccc1O`: the result was inactive.

Consider `O=C(O)c1ccccc1NS(=O)(=O)c1ccc(N/N=C/c2ccc(O)c(O)c2)c([N+](=O)[O-])c1`, for which the outcome was inactive.

For `C[C@]12CC[C@H]3C(=CCc4cc(O)ccc43)[C@@H]1CCC2=O`, the molecule was called inactive.

Regarding `CN(C)c1ccc(/C=C2/NC(=O)NC2=O)cc1`, the molecule was called inactive.

In the case of `CC1CCC/C(=C\c2ccc(O)cc2)C1=O` (stereo unspecified), the result was inactive.

For the molecule `O=C1NC(=S)NC1=Cc1ccc(O)cc1`, the molecule was called inactive.

Consider `CCOc1ccccc1NC(=O)C(NCC1(N2CCCCC2)CCCCC1)c1ccccc1` (stereo unspecified), for which the molecule was classed as inactive.

`O=C(NC(=S)Nc1cccc2c(O)cccc12)c1ccco1`: the molecule was called inactive.

Regarding `O=C(Nc1cc(Br)c(O)c(Br)c1)c1cccc(NC(=O)c2ccco2)c1`, the call was inactive.

Turning to `Brc1csc(C=Nc2ccc3c(c2)OCCOCCOCCOCCO3)c1`, the result was inactive.

As for `CCN(CC)c1ccc(/C=N/NC(=O)OC)c(O)c1`, the call was inactive.

On to `Cc1ccccc1C(=O)Nc1ccc(N2CCCC2)cc1`, for which the molecule was classed as inactive.

With `COC(=O)c1ccc(NC(=S)Nc2ccc(O)cc2)cc1`, the call was inactive.

For the molecule `COC(=O)c1ccc(CNC(=O)COC(=O)/C=C/c2ccc(O)c(OC)c2)cc1`, the molecule was classed as inactive.

As to `COc1ccc(C(=O)/C=C/c2ccc(O)cc2)cc1`, the molecule was called inactive.

Consider `COCCCNC(=S)N1CCN(Cc2ccc3c(c2)OCO3)CC1`, for which the molecule was classed as inactive.

Take `O=C(CC(c1ccccc1)c1ccccc1)Nc1ccc(O)cc1`: the call was inactive.

In the case of `CCOC(=O)C1CCCN(C2=NC(=O)/C(=C/c3ccc(O)c(OCC)c3)S2)C1` (stereo unspecified), the call was inactive.

On to `CCN(CC)S(=O)(=O)c1cccc(-c2n[nH]c(=S)n2/N=C/c2ccc(OC(F)F)cc2)c1`, for which the molecule was classed as inactive.

Turning to `Nc1ccc(N2CCCC2)c(S(=O)(=O)Nc2cccc(C(F)(F)F)c2)c1`, the molecule was classed as inactive.

As for `COc1ccc2c(c1)-c1nc(/N=C/c3c(O)ccc4ccccc34)sc1CC2`, the molecule was classed as inactive.

Consider `O=C(CN1C(=O)c2ccccc2S1(=O)=O)c1ccc(O)c(O)c1`, for which the molecule was called inactive.

In the case of `C=CCn1c(SCC(=O)c2ccc(O)c(O)c2)nnc1-c1cccc(Cl)c1`, the outcome was inactive.

With `CC1Cc2ccccc2N1C(=O)CNCCCN(C)C` (stereo unspecified), the result was inactive.

As for `CN(C)C(=S)N=c1ssc(=S)n1Cc1ccccc1`, the call was inactive.

Turning to `COc1ccc(NC2CCCN(C(=O)c3csc(C)n3)C2)cc1` (stereo unspecified), the result was inactive.

In the case of `C#CCOCCOCCOCCNc1nc(N2CCN(C(=O)[C@H](CCCCN)n3cc(CN)nn3)CC2)nc(N2CCN(C(=O)[C@H](CCC(=O)O)n3cc([C@@H](N)CCCCN)nn3)CC2)n1`, the molecule was classed as inactive.

Take `C#CCOCCOCCOCCNc1nc(N2CCN(C(=O)[C@H](CCCCN)n3cc(CN)nn3)CC2)nc(N2CCN(C(=O)[C@H](CCCCN)n3cc(CN)nn3)CC2)n1`: the result was inactive.

As to `Cc1ccc(CCNc2ccc3ccccc3c2)cn1`, the molecule was called inactive.

For the molecule `COc1cc(/C=C/CN2CCN(CCC(C)C)C(CCO)C2)ccc1O` (stereo unspecified), the call was inactive.

For `Nc1ccccc1Sc1ccc(C(=O)c2ccccc2C(=O)O)cc1[N+](=O)[O-]`, the molecule was classed as inactive.

As to `COc1ccc(NC2CCCN(C(=O)CCc3cn[nH]c3)C2)cc1` (stereo unspecified), the molecule was classed as inactive.

`CCn1c(=O)n(CC)c2cc(N3CCCC3)c(NC(=O)c3ccccc3)cc21`: the molecule was called inactive.

Regarding `COc1cccc(C(=O)Nc2cc3c(cc2N2CCCC2)n(C)c(=O)n3C)c1`, the molecule was classed as inactive.

`CN=Cc1cc(-c2ccccc2)sc1O`: the outcome was inactive.

Consider `COc1cc(/C=N/NC(=O)C(C)Nc2n[nH]c(=O)[nH]c2=O)ccc1O` (stereo unspecified), for which the molecule was classed as inactive.

On to `COc1ccc(CN2CCN(c3ccccn3)CC2)c(OC)c1C`, for which the molecule was classed as inactive.

Regarding `COc1ccccc1OCC#CCn1ccnc1`, the outcome was inactive.

As for `COc1cc(C2C(=O)c3ccccc3C2=O)ccc1O`, the molecule was classed as inactive.

Turning to `COc1cc(/C=N/N2C(=O)c3ccccc3C2=O)ccc1O`, the outcome was inactive.

On to `Oc1ccc(/C=N/NC(=S)NCCN2CCOCC2)c(O)c1`, for which the call was inactive.

Turning to `CC(=O)N1CCN(c2ccc(NCc3ccc(F)cc3)cc2)CC1`, the molecule was called inactive.

For `Clc1ccc(CNc2ccc(N3CCN(Cc4ccccc4)CC3)cc2)cc1`, the result was inactive.

Consider `CSCCOC(=O)C1=C(C)Nc2ccc(C)cc2S1`, for which the outcome was inactive.

In the case of `COc1cc(/C=N/n2c(-c3cc(C)[nH]n3)n[nH]c2=S)cc(OC)c1O`, the molecule was called inactive.

Consider `COc1cc(OC)c2cc[nH]c2c1`, for which the outcome was inactive.

Take `COc1cc(C=C2C(=O)c3ccccc3C2=O)cc(OC)c1OC`: the result was inactive.

As to `C[n+]1c(-c2ccccc2)cc2c(=Cc3ccc([N+](=O)[O-])cc3)c3ccccc3n21`, the result was inactive.

As for `CCOC(=O)c1sc(=S)[nH]c1C`, the molecule was classed as inactive.

`c1cc(CNc2ccc3c(c2)OCO3)ccn1`: the result was inactive.

Consider `COc1cccc(CN2CCN(Cc3cccc(Oc4ccccc4)c3)CC2)c1OC`, for which the result was inactive.

As for `CC1(C)CC(=O)C(C(C2=C(O)CC(C)(C)CC2=O)c2cccs2)C(=O)C1` (stereo unspecified), the call was inactive.

Turning to `COc1ccccc1NS(=O)(=O)c1cc(N)ccc1N1CCCC1`, the result was inactive.

Turning to `Cc1sc2ncnc(N/N=C/c3ccc(O)cc3)c2c1C`, the result was inactive.

Consider `COc1ccc(/C=N/Nc2ccccn2)cc1O`, for which the molecule was classed as inactive.

Consider `COc1cc(/C=C/C(=O)OCC(=O)Nc2ccc(S(=O)(=O)N3CCCC3)cc2)ccc1O`, for which the molecule was classed as inactive.
